Screen size: about 53,000 sequences; about 3,700 (7%) were called active. Only a selection was taken, and actives are over-represented in it overall. Values without a mark were called inactive.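 How the source made its calls: active means gene knockdowns whose robust z-score for IL-1 alpha signal is at least 2 or at most -2, so actives lie on both sides; inactive means the rest.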
Test: Components of the Cytosolic LPS Sensing Pathway: Gene Identification via Genome-wide siRNA Screen
Settings: RAW264.7 macrophages, IL-1a HTRF, actives lie on both sides, screened at 100 nM (by protocol), cells primed 5 h with Pam3CSK4 first
From the text: Non-canonical inflammasome activation by cytosolic LPS is a critical component of the host response to Gram-negative bacterial infection, however we lack a comprehensive understanding of the cellular processes that control this pathway. Here we describe a genome-wide siRNA screen to identify genes regulating the mouse macrophage IL-1 alpha response to cytosolic LPS.
RAW264.7 cells were maintained in complete DMEM media, comprising DMEM with 4.5 g/L glucose, 10% FBS (Gemini Bio-Products, West Sacramento, CA), 2 mM Glutamine (Lonza) and 20 mM HEPES (Lonza), hereafter complete DMEM.
The RNAi screen was conducted in 384-well format using the Ambion Silencer Mouse Genome siRNA Library (#4391425), which consists of three unique, nonoverlapping, nonpooled siRNAs for each of 17,000 gene targets. siRNA reagents ([…]) were stamped into 384-well white flat-bottom microplates (Corning, 3570) using a Velocity11 VPrep liquid handling system (Agilent) integrated into a BioCel robotic platform (Agilent) in columns 1-22, leaving columns 23-24 empty for negative (Ambion, Negative control #1) and positive (mouse Casp4) controls, respectively. The median value of each plate's negative control column was used to normalize sample wells, and the positive control was used to assess transfection efficiency and assay performance.
Lipofectamine RNAiMAX Transfection Reagent ([…]; Invitrogen) was added in […] serum-free, antibiotic-free media to plate wells using a Thermo Scientific Matrix WellMate and Microplate Stacker. Plates were incubated for 45 min at room temperature to allow for the sufficient formation of siRNA-lipid complexes. Cells were seeded at a density of 1x10^4 cells per well in 20 microL media containing 20% (vol/vol) FBS without antibiotics. The final concentration of siRNA in each well was 100 nM. Cells were cultured for 48h at 37 degrees C in 5% CO2 before addition of […] of TLR ligand Pam3CSK4 for 5 hours. The medium was then removed, replaced with […] growth media and cell were transfected with […] of LipidA and TransIT-TKO (Mirus) for 24 hour. At the end of the LipidA treatment, […] of supernatant was transferred to a 384 Greiner Bio-one non-binding low volume plate and […] of IL-1a HTRF reagent (Cisbio, 62MIL1APEH) was added and incubated at room temperature overnight. The plates were read on an EnVision plate reader (PerkinElmer). Cell viability was measured by adding 20ul Cell Titer Glo to the original plate and running a luminescence read on the EnVision. The quantified IL-1a signal for each siRNA gene-targeted well was divided by the median of the negative control wells and multiplied by 100 to achieve a negative control normalized value for each well/siRNA. This normalized value was then used to generate a robust z-score by first taking the log of each value and then by subtracting the median and dividing by the […].

| Sequence | z-score |
| --- | --- |
| GGCUAAAUCUCACACUCCATT against Mzb1 | -2.18 (active) |
| GCACGGAUUAAUGUGAUGATT against Ilk | 0.406 |
| GGAAGUUGAAAUGCUGUCGTT against Clcnka | -2.24 (active) |
| CCAGGUGAAAACCAGGAUATT against Olfr205 | 0.925 |
| GGAAUCUGCUGAGGUUUAUTT against Cidea | 4.08 (active) |
| CCUAUAACAUCCACCUUCATT against Yipf3 | -0.508 |
| CCAUUUACCUCAUAGGACCTT against Crb3 | -0.239 |
| GGACUUCAUCAACAACAUCTT against Nsmce1 | 0.459 |
| GGAUUAGACUGUCUUCAGCTT against Rnf144a | -0.496 |
| GGUCUACGUAGAGGAGCUGTT against Mrpl28 | 1.04 |
| GGACUAUGGCUCAGCACUCTT against Ttyh1 | -0.394 |
| GGGAAAUGCUUCUAAAAAUTT against Pcdhb11 | 0.377 |
| GCACUCCACUCUUCCAUCATT against Cxcl16 | 0.35 |
| GGAAGAGCAUGAGUCGUUUTT against Scarb2 | -0.122 |
| GGCACUCAGGAACUUCCUGTT against Eci3 | -2.05 (active) |
| GCAUGUAGUUCAUCAGUACTT against Tubgcp5 | 0.874 |
| GGGAAUGAAAUGUUCUUCGTT against Ttl | -0.121 |
| GGUGAAUGUGUGGAUUAUCTT against Itih2 | -0.684 |
| GGCACUUCCUCCCUCAACATT against 4833420G17Rik | -0.57 |
| GGAGAUAAUUGGUUUACAGTT against Vmn1r23 | -0.647 |
| CGAUUGGUUGUUGUAGACATT against Abhd11 | -2.56 (active) |
| GGAUUUCUUCUUAUGAUGATT against Khnyn | -1.21 |
| CCAAACCAGUGGAGUCCAUTT against Slc7a14 | -2.26 (active) |

| Sequence | z-score |
| --- | --- |
| GUAGUAACCAGAUCUUAUATT against Vmn1r29 | 0.496 |
| GGAGAAGCAUGGCUAUAACTT against Rcor2 | -0.393 |
| GCUAGGUAUCUAAGGAUAUTT against Fig4 | -0.579 |
| GGAGACAGAAUUCAAAACUTT against P2ry1 | 0.0725 |
| GGGCAUGCAAUGUUCAUGCTT against Rho | 0.095 |
| GGGAAACAAAAAGCAGAUATT against Ccdc47 | 0.325 |
| GGAAUUCAUCUUACAUUCCTT against Acox3 | 2.42 (active) |
| GCCCUUACUUAGGUCUAGGTT against Kctd12 | -0.522 |
| CCUCCAAGACUUAAAAGUATT against Csde1 | 0.776 |
| GGAAGUCCAUCAGCUUUAUTT against Wdr78 | 2.29 (active) |
| GCAGUUUCGUUCCUACUCGTT against Cdkn2aipnl | 0.796 |
| GGACACAACAAGUCUUAUGTT against Prg2 | -0.876 |
| GGCUAUGGAAACCACCACATT against Nrg3 | -1.21 |
| CCGUCUUCACCUGAUACAGTT against Ube2d2b | 0.501 |
| GGUCACCUCAAUAAACUCUTT against Myl7 | 0.228 |
| GGGUUUGAUCAACAGAGCCTT against Id1 | -0.64 |
| GGCACACUUAAGUAAAAGUTT against Kras | -0.542 |
| GGUAGAGAACCAUUUGCUGTT against Dtnbp1 | -0.376 |
| GGAAUCUGUCAUGUGAAUATT against Slc1a5 | -0.0766 |
| GGUUAUCCGUGGUAACCAUTT against Taok3 | 0.78 |
| GGUUUCUGUUUUGUCACACTT against Slc22a13b | -0.535 |
| GGAUAUGGAAGAAGUUGUGTT against Olfr1089 | -2.2 (active) |
| GGCCGCCCUAAAAAGAAGCTT against Olfr95 | 1.29 |

| Sequence | z-score |
| --- | --- |
| GCCCUUUUACGGCAACAGATT against C2cd5 | -1.48 |
| GGAAAAAUUGCUUCUGACCTT against Rad51b | -1.17 |
| GCAGAUCGUGCGGAUCUUGTT against Bcdin3d | 2.1 (active) |
| GGAAAGAGCCAUCCUUUGATT against Gnmt | -0.186 |
| GGAGCUCAUUAGCAAAUAUTT against Olfm5 | -0.859 |
| CCUCCUGACUACAAGAACUTT against Utp14a | 0.911 |
| GGCAGUAAUAGGAGACCAUTT against Ces1d | 2.76 (active) |
| GGUCUUUGACAGAAUAAAATT against Yipf1 | 1.94 |
| GCAUCAUACUGACCUGAGATT against Gml2 | -1.25 |
| GUCCUCGUAGGAACAGCAUTT against Olfr1265 | -1.52 |
| GGCCCUUACAGAGUCUGGATT against B930095G15Rik | 0.833 |
| GAAUCCCUUCGAGUACGACTT against Fxyd2 | 3.17 (active) |
| GGUUUUAAGUUCUAGGGAATT against Olfr1288 | -0.599 |
| GGACAACAAGAUCAGGACCTT against Akap4 | 0.535 |
| GGAACAGACAGAGAACACATT against Tgm6 | 2.54 (active) |
| GGCAGAGAUGGUGUUGAUGTT against Col1a2 | -0.342 |
| GAUUUUCCUCUACUGUCCUTT against U90926 | -0.532 |
| GGUGACCUUACCUAAUGUATT against Mettl18 | 0.578 |
| CGUAGCCGAGAAGACCCUATT against Shh | 0.0734 |
| GGAUUGGGUUACAUACAGATT against Scgb2b2 | -0.0731 |
| CCACCGGAAUGACAUAAUGTT against Klk11 | -0.578 |
| GGCCUAUCUGACCUACACCTT against Wnt8a | -0.271 |

From PubChem BioAssay AID1508600 (Functional Genomics Laboratory (NCATS/FGL), 2020)
